Laboratory results reported in PubChem BioAssay (EPA / NIEHS).
Values joined by “and” are separate entries in the source; they are usually repeats but may differ in a detail not shown here. Equal values may be shown once. Some compounds were tested as several samples or in several runs, with calls that do not always agree. Active and inactive are the calls of the source. The calls were made as follows: active = hit-call score of the fitted dose curve at least 0.9, where 1 is the maximum; inactive = score below 0.9.

What was measured:
[1] = ATG_GLI_CIS: Attagene CIS-FACTORIAL HepG2 Assay for human Zinc Finger Protein GLI1 (AID 2282945); settings: HepG2, Attagene cis-factorial reporter mRNA, GLI element; actives raise or lower the signal
How it was run: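 Bidirectional curve fits relative to DMSO, using reporter mRNA levels from RT-PCR plus capillary electrophoresis. Cells were HepG2 transiently carrying cis-regulated reporter constructs, harvested 24 h after dosing.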

[2] = biological target: Bile acid receptor (Homo sapiens) (UniProt Q96RI1); experiment: ATG_IR1_CIS: Attagene CIS-FACTORIAL HepG2 Assay for human Nuclear Receptor Subfamily 1 Group H Member 4 (NR1H4), IR1 submotif (AID 2282946); settings: IR1 reporter transcription, actives raise or lower the signal
How it was run: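 Cells (human HepG2) carry transiently transfected cis-promoter reporter transcription units. Compounds are incubated 24 h, total RNA is reverse-transcribed and amplified, and labelled fragments are resolved by capillary electrophoresis. Curves use DMSO as baseline.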

[3] = ATG_GRE_CIS: Attagene CIS-FACTORIAL HepG2 Assay for human Glucocorticoid Response Elements (GRE) (AID 2282947); settings: HepG2 GRE cis-reporter, Attagene multiplex mRNA; actives raise or lower the signal
How it was run: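 Assay uses human hepatoma HepG2 cells transfected with cis-promoter reporter units, exposed 24 h. mRNA from reporters detected by RT-PCR plus capillary electrophoresis; DMSO serves as negative control and baseline.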

[4] = ATG_ISRE_CIS: Attagene CIS-FACTORIAL HepG2 Assay for human Interferon Regulatory Factor 1 (IRF1) binding to an Interferon-Stimulated Response Element (ISRE) (AID 2282948); settings: HepG2 ISRE cis-reporter (Attagene), mRNA transcription readout; actives raise or lower the signal
How it was run: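 HepG2 cells transiently transfected with multiplexed cis-promoter reporter units; after 24 h compound exposure, reporter mRNA quantified by RT-PCR, FAM labelling, HpaI digestion and capillary electrophoresis. Bidirectional fit versus DMSO baseline.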

[5] = ATG_M_32_CIS: Attagene CIS-FACTORIAL HepG2 Assay for M32 Transcription Factor (Internal Marker) (AID 2282949); settings: HepG2 Attagene cis-factorial M32 reporter, mRNA; actives raise or lower the signal;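 also: background control marker of the multiplexed CIS panel rather than a real target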
How it was run: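 Following 24 h chemical exposure of HepG2 cells transiently expressing cis-promoter reporter constructs, reporter transcript levels were determined by RT-PCR with fluorescent labelling and capillary electrophoresis, then fitted bidirectionally against DMSO.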

[6] = ATG_M_06_CIS: Attagene CIS-FACTORIAL HepG2 Assay for M06 Transcription Factor (Internal Marker) (AID 2282950); settings: HepG2 Attagene CIS-FACTORIAL M06 internal marker reporter; actives raise or lower the signal
How it was run: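 Measured 24 h post-dosing in transiently transfected HepG2 cells, this internal-marker endpoint reports reporter mRNA via RT-PCR with fluorescent primer extension and capillary electrophoresis. DMSO served as negative control and baseline for bidirectional fitting.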

[7] = biological target: Hypoxia-inducible factor 1-alpha (Homo sapiens) (UniProt Q16665); experiment: ATG_HIF1a_CIS: Attagene CIS-FACTORIAL HepG2 Assay for human Hypoxia Inducible Factor 1 (HIF1A) (AID 2282951); settings: HepG2 Attagene cis-factorial HIF1a reporter transcription; actives raise or lower the signal
How it was run: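 In this multiplexed cell assay, HepG2 cells bearing transfected cis reporters are dosed for 24 h and reporter mRNA is read by RT-PCR plus capillary electrophoresis; signal increases and decreases are both scored against DMSO.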

[8] = biological target: Heat shock factor protein 1 (Homo sapiens) (UniProt Q00613); experiment: ATG_HSE_CIS: Attagene CIS-FACTORIAL HepG2 Assay for human Heat Shock Transcription Factor 1 (HSE) (AID 2282953); settings: HepG2 HSE cis-reporter, Attagene RNA transcription; actives raise or lower the signal
How it was run: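 Reporter mRNA induction in HepG2 is measured 24 h after dosing, using transiently transfected multiplexed cis-regulated reporter units. Signal comes from capillary electrophoresis of labelled RT-PCR products, with DMSO as negative control.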

[9] = ATG_MRE_CIS: Attagene CIS-FACTORIAL HepG2 Assay for human Metal Responsive Element (MRE) (AID 2282954); settings: HepG2 MRE cis-reporter transcription, Attagene multiplex; actives raise or lower the signal
How it was run: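 After a 24 h chemical exposure, transiently transfected HepG2 cells yield RNA whose reporter sequences are amplified, FAM-labelled and sized by capillary electrophoresis. Curves are fitted bidirectionally relative to DMSO.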

[10] = ATG_PBREM_CIS: Attagene CIS-FACTORIAL HepG2 Assay for human Phenobarbital-responsive Enhancer Module (PBREM) (AID 2282955); settings: HepG2 PBREM cis-reporter, Attagene multiplexed transcription; actives raise or lower the signal
How it was run: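 After a 24 h incubation with test chemical, transfected HepG2 cells yield total RNA; reporter-specific RT-PCR products are fluorescently labelled, HpaI-digested and resolved by capillary electrophoresis against ROX size standards.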

[11] = biological target: Paired box protein Pax-6 (Homo sapiens) (UniProt P26367); experiment: ATG_Pax6_CIS: Attagene CIS-FACTORIAL HepG2 Assay for human Paired Box 6 (PAX6) (AID 2282956); settings: HepG2 CIS-FACTORIAL PAX6 reporter transcription, RNA readout; actives raise or lower the signal
How it was run: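 HepG2 cells transiently transfected with multiplexed cis-promoter reporter units (endogenous TF activity) were dosed for 24 h. Reporter mRNA was quantified by RT-PCR, 6-FAM labeling, HpaI digestion and capillary electrophoresis; bidirectional fitting versus DMSO baseline.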

[12] = ATG_PXRE_CIS: Attagene CIS-FACTORIAL HepG2 Assay for human Pregnane X Receptor Element (PXRE) (AID 2282957); settings: HepG2 Attagene CIS-FACTORIAL PXRE reporter, mRNA; actives raise or lower the signal
How it was run: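 HepG2 cells transiently transfected with cis-regulated multiple reporter transcription units; endogenous factor activity measured as reporter mRNA 24 h after dosing. RT-PCR, fluorescent primer extension, HpaI digestion, capillary electrophoresis; bidirectional fit versus DMSO baseline.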

[13] = ATG_PPRE_CIS: Attagene CIS-FACTORIAL HepG2 Assay for human Peroxisome Proliferator-activated Response Element (PPRE) (AID 2282958); settings: HepG2 PPRE cis-element reporter, Attagene transcription factor profiling; actives raise or lower the signal
How it was run: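 Multiplexed reporter transcription units under cis-regulatory promoters were transfected into HepG2 cells to capture endogenous factor activity. A 24 h incubation preceded RNA isolation and fluorescent RT-PCR fragment analysis.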

[14] = ATG_RORE_CIS: Attagene CIS-FACTORIAL HepG2 Assay for human RAR-related Orphan Receptor Element (RORE) (AID 2282959); settings: HepG2 Attagene cis-factorial RORE reporter, mRNA; actives raise or lower the signal
How it was run: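 Fluorescence intensity of reporter-specific cDNA fragments, separated by capillary electrophoresis, gives the signal. Source: HepG2 liver cells transiently transfected with cis-element reporters and exposed 24 h; DMSO-normalized bidirectional fit.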

[15] = ATG_Sox_CIS: Attagene CIS-FACTORIAL HepG2 Assay for human SRY-box transcription factor (SOX) (AID 2282960); settings: HepG2 Attagene cis-factorial SOX reporter, mRNA; actives raise or lower the signal
How it was run: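 After 24 h of chemical treatment, transfected HepG2 reporter cells are lysed for total RNA. Transcript levels come from RT-PCR with labelled primer extension and capillary electrophoresis, analysed bidirectionally versus DMSO.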

[16] = biological target: Transcription factor Sp1 (Homo sapiens) (UniProt P08047); experiment: ATG_Sp1_CIS: Attagene CIS-FACTORIAL HepG2 Assay for human Specificity Protein 1 (Sp1) (AID 2282961); settings: HepG2 Sp1 cis-reporter transcription, actives raise or lower the signal
How it was run: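 Sp1-driven reporter mRNA, read as capillary electrophoresis fluorescence after RT-PCR, in transiently transfected HepG2 cells dosed for 24 h; signal change in either direction relative to DMSO.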

[17] = ATG_SREBP_CIS: Attagene CIS-FACTORIAL HepG2 Assay for human Sterol Regulatory Element Binding (SREBP) (AID 2282962); settings: HepG2 Attagene cis-factorial SREBP reporter, mRNA; actives raise or lower the signal
How it was run: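 HepG2 cells transiently transfected with multiplexed cis-element reporter units report endogenous transcription factor activity. After 24 h of chemical exposure, reporter mRNA was quantified by RT-PCR, 6-FAM labelling, HpaI digestion and capillary electrophoresis; bidirectional fits used DMSO as baseline.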

[18] = biological target: Signal transducer and activator of transcription 3 (Homo sapiens) (UniProt P40763); experiment: ATG_STAT3_CIS: Attagene CIS-FACTORIAL HepG2 Assay for human Signal Transducer and Activator of Transcription 3 (STAT3) (AID 2282963); settings: HepG2, Attagene cis-factorial STAT3 reporter transcription; actives raise or lower the signal
How it was run: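 After a 24 h compound incubation, total RNA from MRTU-transfected HepG2 cells was converted to cDNA and reporter sequences PCR-amplified, labelled and profiled by capillary electrophoresis. Gain and loss of signal were referenced to DMSO.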

[19] = ATG_TA_CIS: Attagene CIS-FACTORIAL HepG2 Assay for human TA Basal Promoter (AID 2282964); settings: HepG2 Attagene CIS-factorial TA basal promoter reporter; actives raise or lower the signal
How it was run: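 Cis-factorial format in HepG2: reporters report endogenous factors, not chimeric Gal4 fusions. After 24 h treatment, reporter transcripts were measured by RT-PCR-capillary electrophoresis fluorescence, analysed bidirectionally versus DMSO.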

[20] = biological target: Hepatocyte nuclear factor 6 (Homo sapiens) (UniProt Q9UBC0); experiment: ATG_HNF6_CIS: Attagene CIS-FACTORIAL HepG2 Assay for human Hepatocyte Nuclear Factor 6 (HNF6) (AID 2282952); settings: HepG2 Attagene cis-factorial HNF6 reporter transcription; actives raise or lower the signal
How it was run: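 HepG2 cells transiently transfected with cis-element-driven multiple reporter transcription units, dosed 24 h; reporter mRNA quantified by RT-PCR, FAM primer extension, HpaI digestion and capillary electrophoresis; bidirectional fit versus DMSO baseline.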

Measured: AC50

Sequence of Hepatocyte nuclear factor 6 (Homo sapiens) (Q9UBC0 whole entry, looked up): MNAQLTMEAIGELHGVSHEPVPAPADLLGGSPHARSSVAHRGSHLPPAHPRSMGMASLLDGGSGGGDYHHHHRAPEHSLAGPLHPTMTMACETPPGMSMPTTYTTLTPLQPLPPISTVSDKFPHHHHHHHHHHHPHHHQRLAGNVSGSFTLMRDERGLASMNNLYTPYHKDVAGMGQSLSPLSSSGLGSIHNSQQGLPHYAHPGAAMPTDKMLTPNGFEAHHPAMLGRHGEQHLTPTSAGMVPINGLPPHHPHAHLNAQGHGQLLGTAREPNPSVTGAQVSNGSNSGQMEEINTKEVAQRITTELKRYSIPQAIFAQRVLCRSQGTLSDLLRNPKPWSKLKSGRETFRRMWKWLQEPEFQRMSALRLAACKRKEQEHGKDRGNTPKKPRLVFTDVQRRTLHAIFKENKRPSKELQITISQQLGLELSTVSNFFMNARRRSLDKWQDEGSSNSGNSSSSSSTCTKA
Sequence of Hypoxia-inducible factor 1-alpha (Homo sapiens) (Q16665 whole entry, looked up): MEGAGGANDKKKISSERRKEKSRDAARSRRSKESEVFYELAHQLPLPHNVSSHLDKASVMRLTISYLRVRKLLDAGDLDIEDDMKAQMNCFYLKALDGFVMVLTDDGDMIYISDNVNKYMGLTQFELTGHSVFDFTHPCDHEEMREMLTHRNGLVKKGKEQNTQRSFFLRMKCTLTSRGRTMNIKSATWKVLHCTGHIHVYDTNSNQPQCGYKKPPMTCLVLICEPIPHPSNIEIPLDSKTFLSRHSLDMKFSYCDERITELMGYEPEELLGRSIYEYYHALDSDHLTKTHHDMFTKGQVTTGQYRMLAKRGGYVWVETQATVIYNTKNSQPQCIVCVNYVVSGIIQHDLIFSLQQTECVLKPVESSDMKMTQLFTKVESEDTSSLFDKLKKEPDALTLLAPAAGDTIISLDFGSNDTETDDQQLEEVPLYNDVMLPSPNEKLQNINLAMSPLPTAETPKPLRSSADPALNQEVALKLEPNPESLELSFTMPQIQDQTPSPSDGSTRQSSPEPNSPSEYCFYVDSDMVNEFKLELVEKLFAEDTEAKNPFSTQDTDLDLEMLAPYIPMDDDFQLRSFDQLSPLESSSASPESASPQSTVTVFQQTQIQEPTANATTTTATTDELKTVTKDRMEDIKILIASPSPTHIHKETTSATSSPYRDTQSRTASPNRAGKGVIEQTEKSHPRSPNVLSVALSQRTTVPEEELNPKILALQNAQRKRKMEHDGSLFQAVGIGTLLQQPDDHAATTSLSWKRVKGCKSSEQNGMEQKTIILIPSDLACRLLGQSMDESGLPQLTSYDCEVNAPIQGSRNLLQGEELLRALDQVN
Sequence of Heat shock factor protein 1 (Homo sapiens) (Q00613 whole entry, looked up): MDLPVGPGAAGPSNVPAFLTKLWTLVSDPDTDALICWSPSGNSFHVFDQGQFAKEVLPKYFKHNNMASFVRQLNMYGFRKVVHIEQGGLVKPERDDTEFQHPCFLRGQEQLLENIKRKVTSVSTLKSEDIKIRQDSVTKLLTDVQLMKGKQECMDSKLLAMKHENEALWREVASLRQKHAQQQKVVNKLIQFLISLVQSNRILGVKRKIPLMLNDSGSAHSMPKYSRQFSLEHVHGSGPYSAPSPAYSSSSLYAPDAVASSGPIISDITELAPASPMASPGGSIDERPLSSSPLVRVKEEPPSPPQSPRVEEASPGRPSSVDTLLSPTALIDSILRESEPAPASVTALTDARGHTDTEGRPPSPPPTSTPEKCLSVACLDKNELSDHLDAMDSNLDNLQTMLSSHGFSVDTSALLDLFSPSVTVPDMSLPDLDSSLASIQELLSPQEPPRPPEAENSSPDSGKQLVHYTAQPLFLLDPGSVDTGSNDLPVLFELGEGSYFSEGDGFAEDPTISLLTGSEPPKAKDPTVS
Sequence of Paired box protein Pax-6 (Homo sapiens) (P26367 whole entry, looked up): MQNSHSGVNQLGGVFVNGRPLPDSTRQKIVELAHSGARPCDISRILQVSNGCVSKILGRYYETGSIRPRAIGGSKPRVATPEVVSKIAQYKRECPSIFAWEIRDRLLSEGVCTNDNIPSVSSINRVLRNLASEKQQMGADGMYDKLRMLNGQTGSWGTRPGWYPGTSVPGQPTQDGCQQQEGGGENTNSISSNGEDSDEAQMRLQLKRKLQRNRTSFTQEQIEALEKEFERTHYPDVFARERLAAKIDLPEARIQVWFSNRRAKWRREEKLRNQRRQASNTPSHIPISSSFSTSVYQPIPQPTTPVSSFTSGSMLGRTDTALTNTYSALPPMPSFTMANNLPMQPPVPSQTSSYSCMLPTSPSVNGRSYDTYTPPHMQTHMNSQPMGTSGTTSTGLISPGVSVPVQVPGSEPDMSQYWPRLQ
Sequence of Signal transducer and activator of transcription 3 (Homo sapiens) (P40763 whole entry, looked up): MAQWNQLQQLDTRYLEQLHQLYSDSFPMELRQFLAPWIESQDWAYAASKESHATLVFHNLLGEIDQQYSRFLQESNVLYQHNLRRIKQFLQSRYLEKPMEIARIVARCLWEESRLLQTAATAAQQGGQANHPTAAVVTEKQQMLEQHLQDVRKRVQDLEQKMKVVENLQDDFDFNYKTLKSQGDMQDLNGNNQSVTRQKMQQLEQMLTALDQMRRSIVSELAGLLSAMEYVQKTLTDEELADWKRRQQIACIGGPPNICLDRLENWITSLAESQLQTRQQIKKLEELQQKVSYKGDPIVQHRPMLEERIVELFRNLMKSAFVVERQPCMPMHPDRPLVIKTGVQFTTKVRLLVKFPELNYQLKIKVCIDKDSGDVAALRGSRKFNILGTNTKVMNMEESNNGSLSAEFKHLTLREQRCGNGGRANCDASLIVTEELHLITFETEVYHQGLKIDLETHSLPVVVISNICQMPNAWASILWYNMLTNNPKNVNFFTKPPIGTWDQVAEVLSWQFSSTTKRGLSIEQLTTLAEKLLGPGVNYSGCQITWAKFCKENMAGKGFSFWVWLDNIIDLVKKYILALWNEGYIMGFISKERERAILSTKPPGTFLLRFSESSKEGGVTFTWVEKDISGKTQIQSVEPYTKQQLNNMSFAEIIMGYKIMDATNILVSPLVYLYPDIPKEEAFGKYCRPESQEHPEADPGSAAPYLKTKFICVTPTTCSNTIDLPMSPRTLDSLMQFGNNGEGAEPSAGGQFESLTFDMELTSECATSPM
Sequence of Bile acid receptor (Homo sapiens) (Q96RI1 whole entry, looked up, the tested form may be a part): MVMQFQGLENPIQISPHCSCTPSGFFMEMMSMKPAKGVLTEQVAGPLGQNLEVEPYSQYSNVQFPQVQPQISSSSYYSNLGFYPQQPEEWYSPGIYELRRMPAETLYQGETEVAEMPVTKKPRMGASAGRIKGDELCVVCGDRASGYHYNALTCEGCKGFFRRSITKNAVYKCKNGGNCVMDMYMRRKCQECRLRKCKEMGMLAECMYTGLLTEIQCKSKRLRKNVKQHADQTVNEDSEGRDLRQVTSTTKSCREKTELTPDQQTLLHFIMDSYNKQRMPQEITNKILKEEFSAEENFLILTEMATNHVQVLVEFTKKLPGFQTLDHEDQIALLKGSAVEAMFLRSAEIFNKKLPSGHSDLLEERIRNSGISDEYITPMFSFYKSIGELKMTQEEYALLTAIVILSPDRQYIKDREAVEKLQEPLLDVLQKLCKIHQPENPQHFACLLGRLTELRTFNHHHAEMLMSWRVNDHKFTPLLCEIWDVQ
Sequence of Transcription factor Sp1 (Homo sapiens) (P08047 whole entry, looked up): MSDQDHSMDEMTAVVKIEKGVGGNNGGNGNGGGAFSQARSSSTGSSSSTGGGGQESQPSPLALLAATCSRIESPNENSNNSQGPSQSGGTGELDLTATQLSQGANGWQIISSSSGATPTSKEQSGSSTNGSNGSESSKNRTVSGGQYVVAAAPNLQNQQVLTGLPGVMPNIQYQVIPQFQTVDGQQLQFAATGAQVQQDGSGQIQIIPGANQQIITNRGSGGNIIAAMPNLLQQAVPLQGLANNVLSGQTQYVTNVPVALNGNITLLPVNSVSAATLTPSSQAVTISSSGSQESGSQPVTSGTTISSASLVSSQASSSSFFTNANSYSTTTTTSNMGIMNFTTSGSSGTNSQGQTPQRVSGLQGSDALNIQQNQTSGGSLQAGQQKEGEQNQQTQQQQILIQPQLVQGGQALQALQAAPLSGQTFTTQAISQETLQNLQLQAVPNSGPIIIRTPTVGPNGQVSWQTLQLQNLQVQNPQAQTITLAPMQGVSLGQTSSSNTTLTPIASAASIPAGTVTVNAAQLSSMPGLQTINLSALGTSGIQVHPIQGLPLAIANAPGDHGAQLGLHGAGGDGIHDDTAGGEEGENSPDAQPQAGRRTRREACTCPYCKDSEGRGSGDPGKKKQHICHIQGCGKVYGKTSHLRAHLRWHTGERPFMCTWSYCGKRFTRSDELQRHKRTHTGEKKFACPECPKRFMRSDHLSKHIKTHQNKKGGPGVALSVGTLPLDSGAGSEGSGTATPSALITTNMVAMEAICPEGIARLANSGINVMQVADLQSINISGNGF

CCCCC(CC)COC(=O)CCCCC(=O)OCc1ccccc1 (stereo not drawn)
inactive: [1] | [2] | [3] | [4] | [5] | [6] | [7] | [8] | [9] | [10] | [11] | [13] | [14] | [15] | [16] | [17] | [18] | [19]
active: [12] 12.4 µM

OCCC(F)(F)C(F)(F)C(F)(F)C(F)(F)C(F)(F)C(F)(F)C(F)(F)C(F)(F)F
inactive: [1] | [4] | [5] | [6] | [7] | [14] | [17] | [18] | [19]
active: [1] 59.2 µM | [4] 150 µM | [8] 55.7 µM and 234 µM | [9] 47.3 µM and 150 µM | [10] 52.5 µM and 222 µM | [11] 43.3 µM and 176 µM | [12] 52.1 µM and 98.7 µM | [14] 25.7 µM | [15] 33.4 µM and 150 µM | [16] 48.4 µM and 150 µM | [17] 222 µM

NCC(F)(F)C(F)(F)C(F)(F)C(F)(F)C(F)(F)C(F)(F)C(F)(F)F
inactive: [1] | [2] | [3] | [4] | [5] | [6] | [7] | [20] | [8] | [10] | [11] | [12] | [13] | [14] | [15] | [16] | [17] | [18] | [19]

COC(=O)CCCCC(=O)OC
inactive: [1] | [2] | [3] | [4] | [5] | [6] | [7] | [20] | [8] | [9] | [11] | [12] | [13] | [14] | [15] | [16] | [17] | [18] | [19]

CCCCCCCCCCCCCC[N+](C)(C)C
inactive: [1] | [2] | [3] | [4] | [5] | [6] | [7] | [20] | [8] | [9] | [10] | [11] | [12] | [13] | [14] | [15] | [16] | [18] | [19]
active: [2] 9.85 µM | [9] 8.9 µM | [17] 6.57 µM and 2.76 µM | [18] 18.1 µM

CCN(CC)CCNc1ccc(CNC=O)c2sc3ccc(OC)cc3c(=O)c12
active: [2] 1.19 µM | [3] 1.85 µM | [7] 0.515 µM | [20] 0.947 µM | [8] 1.85 µM | [16] 980 nM
inactive: [1] | [4] | [5] | [6] | [9] | [11] | [12] | [13] | [15] | [17] | [18] | [19]
